# High-throughput results: PubChem, several laboratories
# CCHF vOTU inh = CCHFV vOTU protease inhibition; inhibition, % at 11.5 µM; AID 651958; 370,000 compounds, 0.55% hits; Pep-AMC fluorescence; in the data active = inhibition above about 30%; also: 0% = vehicle wells with enzyme and 100% = no enzyme wells
# GDH-TPI counter-1 = counter-screen for M. tuberculosis FBA inhibitors: GDH-TPI coupled enzymes; GDH-TPI coupled enzyme counterscreen, NADH absorbance; 360,000 compounds, 1.2% hits; inhibition, % at 4.8 µM; AID 588335; in the data active = inhibition above about 30%;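 also: 0% = DMSO wells and 100% = wells lacking the enzyme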
# DUSP3 inh = DUSP3 (human) phosphatase inhibition. 290,000 compounds, 0.52% hits. inhibition, % at 13.3 µM. recombinant VHR phosphatase, pNPP absorbance. P51452. AID 1654; in the data active = inhibition above about 50%
# Mtb FBA inh = inhibits M. tuberculosis FBA enzyme; inhibition, % at 1 µM; purified M. tuberculosis FBA, fluorescence read-out; AID 588726; 360,000 compounds, 2.3% hits;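 also: 0% = vehicle and 100% = reference inhibitor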
# Target sequence (P9WQA3 whole entry, looked up): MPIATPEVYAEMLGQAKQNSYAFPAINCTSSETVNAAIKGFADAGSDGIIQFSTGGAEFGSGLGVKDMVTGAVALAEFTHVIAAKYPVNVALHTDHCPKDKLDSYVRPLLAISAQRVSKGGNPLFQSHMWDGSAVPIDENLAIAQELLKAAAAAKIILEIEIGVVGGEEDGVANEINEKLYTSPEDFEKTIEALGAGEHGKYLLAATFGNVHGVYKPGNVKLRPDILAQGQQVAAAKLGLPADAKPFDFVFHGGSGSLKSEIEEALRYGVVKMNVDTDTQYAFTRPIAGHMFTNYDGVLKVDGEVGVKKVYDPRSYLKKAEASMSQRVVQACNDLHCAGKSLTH
# 3CLpro inhibitor = SARS-CoV 3CLpro protease inhibition. inhibition, % at 6 µM. 290,000 compounds, 0.14% hits. P0C6X7. recombinant SARS-CoV 3CLpro, quenched FRET peptide cleavage; in the data active = inhibition above about 12%
# RecA splice inh = blocks M. tuberculosis RecA intein splicing. P9WHJ3. cell-free RecA intein splicing, fluorescence. inhibition, % (test concentration not listed). 290,000 compounds, 0.75% hits. AID 2221; in the data active = inhibition above about 30%;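 also: 0% = vehicle wells and 100% = reference inhibitor control wells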
# Mtb FBA inh conf = Mtb FBA inhibition, confirmed; purified M. tuberculosis FBA, fluorescence read-out; AID 651616; 5,600 compounds, 78% hits; inhibition, % at 1 µM; shares compounds with Mtb FBA inh;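 also: 0% = vehicle wells and 100% = reference inhibitor wells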
# GDH-TPI counter-2 = GDH-TPI inhibition counter-screen for FBA inhibitors; shares compounds with Mtb FBA inh; GDH-TPI coupled enzyme counterscreen, fluorescence; inhibition, % at 1 µM; 5,600 compounds, 81% hits; AID 652141; in the data active = inhibition above about 10%
# GDH-TPI dose = counter-screen for M. tuberculosis FBA inhibitors: GDH-TPI dose response; shares compounds with Mtb FBA inh; GDH-TPI coupled enzyme assay, fluorescence, artifact counterscreen; IC50, µM; 170 compounds, 79% hits; AID 652145; call rule not given here
# * marks the source's active call; other numbers are inactive results; . = no result given; + = active, no number. The list is not random: actives were taken first. Their share in the collection is about 4.7%. Rule as the data show it, unless noted: active = inhibition above about 27%; inactive = the rest.
SMILES,CCHF vOTU inh,GDH-TPI counter-1,DUSP3 inh,Mtb FBA inh,3CLpro inhibitor,RecA splice inh,Mtb FBA inh conf,GDH-TPI counter-2,others
Cc1oc(C(=O)O)cc1COc1ccc2c3c(c(=O)oc2c1)CCC3,-16,27,-2,38*,-4,-2,55*,44*,
S=C1NCCOc2ccccc21,4,.,.,.,.,.,.,.,
Nc1nccnc1C(=O)OCC(=O)NCCc1ccc(S(N)(=O)=O)cc1,-71,10,.,88*,.,1,100*,91*,
O=C(O)COc1ccccc1C=NNC(=O)Cc1cc(=O)[nH][nH]1,-6,.,.,.,.,.,.,.,
COc1cc2c(cc1NC(=S)Nc1cccc(C)c1)oc1ccccc12,-25,31*,15,87*,-2,2,12,-4,GDH-TPI dose=>10
O=C(COc1ccc2c(-c3ccccc3)cc(=O)oc2c1)N1C[C@H]2C[C@@H](C1)c1cccc(=O)n1C2,2,17,.,4,.,.,.,.,
CCN(CC)c1ccc(C=Nc2ccc(C)cc2C)c(O)c1,-4,28,43,-2,8,-1,.,.,
N#Cc1ccc(-c2ccc(OCC3CNC(=O)O3)cc2)cc1 (configuration not stated),-16,0,13,44*,-1,2,+,+,
Cc1cc(=O)oc2cc(OCC(=O)OCC(=O)N3CCC(C)CC3)ccc12,-23,10,-15,42*,0,-2,182*,131*,
COc1ccccc1/C=C/C=N/NC(=O)c1ccccn1,25,20,27,-1,-2,12,.,.,
CCc1cc2c(nc1CC)CCCN2S(=O)(=O)c1ccc(C)cc1,1,.,.,.,.,.,.,.,
COc1ccc(/C=C2\CC3(OC(=O)c4cccc(F)c4)CCCN2C3)cc1 (configuration not stated),6,.,.,.,.,.,.,.,
O=C(/C=C/c1cccs1)NC(=S)NNC(=O)c1ccccc1O,5,25,36,28*,1,10,-1,3,
COC(=O)N1CCCCC1c1cc(C(=O)NCc2ccc(Cl)c(Cl)c2)no1 (configuration not stated),9,-1,.,-2,.,.,.,.,
Cc1ccc(-c2cnc3cccnn23)cc1F,-71,3,.,60*,.,.,-5,-5,
CC(=O)CSc1nc(-c2ccccc2)c(-c2ccccc2)o1,-9,4,1,50*,5,4,61*,44*,
CCOc1cc(/C=N/NC(=O)CCCC(=O)NC2CCCCC2)ccc1O,11,12,-10,56*,1,-4,24,14*,
CC1CCCCN1C(=S)Nc1ccc2nc3n(c(=O)c2c1)CCCCC3 (configuration not stated),-20,5,-7,30*,-2,-1,45*,39*,
COc1ccc(CN2CN(S(=O)(=O)c3cccs3)c3nc4ccccc4nc32)cc1,-16,16,33,8,-1,-1,.,.,
COCC(C)OC(=O)c1c(N)n(CC(C)C)c2nc3ccccc3nc12 (configuration not stated),-243,9,24,99*,-5,-201,4,3,
Cn1nc(C(C)(C)C)cc1C(=O)N1CCCC(C)(C(=O)NS(=O)(=O)C2CC2)C1 (configuration not stated),-5,-4,.,2,.,.,.,.,
O=C(OC12CCCN(C1)/C(=C/c1cccc(Cl)c1)C2)C1CCCC1 (configuration not stated),3,.,.,.,.,.,.,.,
COc1cccc(CNC(=O)c2cc(S(=O)(=O)N3CCOCC3)cn2C)c1,-5,4,29,4,-3,-3,.,.,
CC(C)CN(C(=O)COC(=O)CCN1C(=O)c2ccccc2C1=O)C1CCS(=O)(=O)C1 (configuration not stated),-10,-5,2,-11,-5,1,.,.,
CC(C)(C)c1ccc(-c2nc(C#N)c(NCCCn3ccnc3)o2)cc1,-32,11,8,40*,-1,.,108*,103*,
